# Shown are actives, neighbours in structure and some others; about 4.6% of the full set was active somewhere.
# TRHR enhancer = qHTS for Small Molecule Agonists and Allosteric Enhancers of Human TRH Receptor: Primary Screen for Enhancers; TRHR cells, fluo-8 calcium fluorescence, EC20 TRH enhancement; enhancement, % at 2 µM; 0.66% of 360,000 active; Thyrotropin-releasing hormone receptor (Homo sapiens), P34981; in the data active = enhancement above about 30%; note: 0% is about no effect
# Target sequence (P34981 whole entry, looked up): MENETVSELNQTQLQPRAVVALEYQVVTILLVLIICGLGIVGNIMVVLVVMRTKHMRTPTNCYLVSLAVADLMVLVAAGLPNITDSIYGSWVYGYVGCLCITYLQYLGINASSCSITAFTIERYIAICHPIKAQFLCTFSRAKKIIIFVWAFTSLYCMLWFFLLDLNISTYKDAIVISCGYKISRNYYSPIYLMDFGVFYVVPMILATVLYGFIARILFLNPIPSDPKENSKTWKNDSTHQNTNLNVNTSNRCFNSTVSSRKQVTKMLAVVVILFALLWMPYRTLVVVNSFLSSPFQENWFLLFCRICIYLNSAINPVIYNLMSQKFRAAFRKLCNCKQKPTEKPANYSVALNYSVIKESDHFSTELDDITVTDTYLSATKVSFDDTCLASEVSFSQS
#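 TRHR-expressing cells loaded with fluo-8 calcium dye were read kinetically (ex 480/em 530) during compound addition, then stimulated with an EC20 of TRH (10 nM final). Enhancement of the Gq-mediated intracellular calcium response was scored.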
# D1 PAM = Potentiators of Human D1 Dopamine Receptor: qHTS; D(1A) dopamine receptor (Homo sapiens), P21728; HEK293 TREx D1 cells, calcium flux, dopamine EC20 potentiation; potentiation, % at 10 µM; 0.036% of 360,000 active; in the data active = potentiation above about 30%; note: 0% is about no effect
# D1 antag = Antagonist of Human D 1 Dopamine Receptor: qHTS; D(1A) dopamine receptor (Homo sapiens), P21728; HEK293 TREx D1 cells, calcium flux, dopamine EC80; hits give low values; activity change, negative = inhibition, % at 10 µM; 3.2% of 360,000 active; in the data active = activity change below about -30%; note: % is set by controls: 0 for no effect and ±100 for the full control effect
#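 HEK293 T-REx cells expressing inducible, force-coupled D1 receptor; no-wash Ca dye, 30–90 min RT. Cmpd → 180 s read at 1 Hz → EC80 DA → 180 s read.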
# D1 agonist = Allosteric Agonists of the Human D1 Dopamine Receptor: qHTS; 1% of 360,000 active; activation, % at 2 µM; HEK293 T-REx D1 cells, calcium flux, agonist mode; note: 0% is about no effect
#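 Inducible HEK293 T-REx D1 cells, force-coupled to calcium signalling, were plated at 4000 cells/well with tetracycline and held overnight at 30 C. After no-wash calcium dye loading, compound-evoked calcium rise over 180 s flagged agonists.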
# TRHR agonist = qHTS for Small Molecule Agonists and Allosteric Enhancers of Human TRH Receptor: Primary Screen for Agonists | 0.18% of 360,000 active | activation, % at 2 µM | TRHR cells, calcium flux fluo-8, FDSS agonist mode | AID 493084, 2011; note: 0% is about no effect
#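 Steps: seed TRHR cells overnight; add fluo-8 no-wash Ca dye, RT 30 min–1.5 h; record 10 s baseline; pin-transfer compounds; monitor fluorescence 1 cycle/s for the agonist window. Calcium increases flag candidate agonists.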
# * marks the source's active call; other numbers are inactive results; . = no result shown. Cut-off read from the data, not from the text of the source, unless noted: active = activation above about 30%; inactive = the rest.
SMILES,TRHR enhancer,D1 PAM,D1 antag,D1 agonist,TRHR agonist
CCOc1ccc(NC(=O)N2CCN(S(=O)(=O)c3ccc4c(ccn4C)c3)CC2)cc1,3.4,-0.8,0.3,-0.7,-0.6
O=C(Nc1nc(-c2ccccc2)cs1)c1cccc(S(=O)(=O)N2CCN(Cc3ccccc3)CC2)c1,36.6*,7.9,5.7,5.8,0.3
CC(=O)N1c2ccccc2CC1C(=O)N1CCN(c2cccc(C)c2C)CC1 (stereo not given),-2.6,0.5,1.8,4.2,-0.9
O=C(COC(=O)C12CC3CC(CC(O)(C3)C1)C2)Nc1ccc(Cl)cc1F,-2.9,2.2,-3.7,0.1,-0.6
Cc1ccc(NC(=O)CN2C(=O)c3ccccc3C2=O)cc1,40.1*,-5.1,-2.5,0.8,0.3
COc1ccc(C2/C=C\CN(S(=O)(=O)c3ccc4ccccc4c3)CC(=O)N2Cc2ccc(F)cc2)cc1 (stereo not given),5.8,-0.1,-1.2,12.2,1.1
O=C1c2ccccc2-c2onc3c(Br)cc(NC4CCCCC4)c1c23,0.3,-2.9,-1.6,39.3*,6.4
Cc1[nH]c2ccccc2c1SCC(=O)N1CCCCC1,0.5,-4.5,-17.5,2.0,0.0
COC(=O)c1cc(OC)c(OC)cc1NC(=S)N1CCN(Cc2ccccc2)CC1,10.2,-4.5,-31.7*,-0.8,-0.5
CN1CCN(CCCNC(=O)c2cn(C)c3ccc(S(=O)(=O)N(C)C)cc3c2=O)CC1,-3.8,-3.9,-6.5,3.7,0.2
COc1cccc(CNS(=O)(=O)c2cc3[nH]c(=O)c(=O)[nH]c3cc2C)c1,31.3*,6.9,1.3,1.9,0.3
Cc1ccc([N+](=O)[O-])cc1N/C=C1\CCCCC1=O,12.8,-4.3,12.6,36.9*,-0.1
Cn1nnnc1SCCCNCc1cccc(OCc2ccccc2)c1,6.9,-0.7,11.3,19.3,0.4
O=C(NCc1ccc2c(c1)OCO2)c1nnc(Cc2ccc(F)cc2)o1,-10.5,-1.9,-55.5*,2.6,0.5
CCOCCCNC(=S)N1CCCN(c2nc3cc(C)c(C)cc3cc2C#N)CC1,3.9,-2.8,-32.6*,0.1,-0.7
Cc1cc2c(n1-c1ccc(C(=O)NCC(C)c3ccccc3)cc1)CCCC2 (stereo not given),4.2,-1.1,3.7,0.3,0.3
Clc1ccccc1N=C1SCCS1,-2.8,7.7,6.9,36.1*,-0.9
CC(=O)Nc1ccc(S(=O)(=O)NC2=NCN(CCO)CN2)cc1,2.2,2.5,3.6,-0.4,1.7
COC(=O)CCC(=O)NC(=S)Nc1sc(C)c(C)c1C(N)=O,2.5,1.3,8.3,0.9,0.3
CCc1nn2c(-c3ccccc3OC)ccnc2c1-c1ccccc1,0.8,-4.7,-5.9,3.9,-1.4
COc1ccc(Cl)cc1NC(=O)Cn1cc2c(n1)CCC(C)C2 (stereo not given),0.5,1.3,20.9,5.0,-0.1
COc1ccc(CCNC(=O)c2ccc(Cn3c(=O)c4cccn4c4cccnc43)cc2)cc1OC,-1.3,-2.8,8.1,-0.1,0.2
Brc1ccc2[nH]ncc2c1,5.8,-6.1,-31.9*,2.4,0.1
Cc1ccc(-c2nnc(Nc3ccc(Br)cc3)c3ccccc23)cc1S(=O)(=O)N1CCOCC1,-5.9,-6.3,-14.1,2.0,0.1
O=C(NCc1cccnc1)C(=O)NCC(c1cccnc1)N1CCN(c2ccc(F)cc2)CC1 (stereo not given),9.2,-5.5,1.4,5.3,0.0
SMILES,TRHR enhancer,D1 PAM,D1 antag,D1 agonist,TRHR agonist
CCOC(=O)/C(C#N)=C/c1c(N2CCN(C)CC2)nc2c(C)cccn2c1=O,-3.2,-5.7,-6.3,1.2,0.4
Cc1ccc(C(c2sc3nc(-c4ccco4)nn3c2O)N2CCCC2)cc1 (stereo not given),-2.4,0.2,.,0.8,0.1
CCOC(=O)N1CCc2c(sc3c2c(=O)n(CCc2ccccc2)c(=O)n3Cc2cc(C)ccc2C)C1,1.5,-3.5,-50.9*,1.5,0.9
COc1ccccc1NC(=O)Cn1c(=O)n(CCc2ccccc2)c(=O)c2c3c(sc21)CN(C(C)=O)CC3,-4.3,-3.9,-6.0,2.3,0.8
COCC(C)NC(=O)CCc1nnc(C2(c3ccc(Cl)cc3)CCC2)o1 (stereo not given),1.0,-5.5,-51.4*,-0.4,-0.2
CCCCOc1ccc(C(=O)CCN2CCCCC2)cc1,-11.5,-3.9,-34.6*,4.2,4.4

# Source: PubChem BioAssay (National Center for Advancing Translational Sciences (NCATS))
